PubChem BioAssay (EPA / NIEHS)
The source made the active and inactive calls. How the source made its calls: active means hit-call score of the fitted dose curve at least 0.9, where 1 is the maximum; inactive means score below 0.9.

What was measured:
Details in all cases: mRNA level, 48 h; actives raise or lower the signal
[1] = read-out: Interleukin 6 Receptor (IL6R), IL6R (gene 3570); assay: LTEA_HepaRG_IL6R: Life Technologies and Expression Analysis (LTEA) Assay for Interleukin 6 Receptor (IL6R) using HepaRG (AID 2283510)
Outline: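 IL6R transcript level by qRT-PCR after 48 h chemical exposure (8-point, half-log, max 100 uM, 0.5% DMSO vehicle) of HepaRG cells in serum-free induction medium. Normalized to three housekeeping genes; curves fitted in both directions relative to DMSO.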

[2] = read-out: Potassium channel subfamily K member 1 (KCNK1), KCNK1 (gene 3775); assay: LTEA_HepaRG_KCNK1: Life Technologies and Expression Analysis (LTEA) Assay for Potassium channel subfamily K member 1 (KCNK1) using HepaRG (AID 2283511)
Outline: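 Human HepaRG cultures receive test chemicals for 48 h in 0.5% DMSO, top concentration 100 uM with half-log dilutions. Induction or suppression of KCNK1 mRNA relative to DMSO is derived by bidirectional fitting of qRT-PCR data.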

[3] = read-out: Keratin 19 (KRT19), KRT19 (gene 3880); assay: LTEA_HepaRG_KRT19: Life Technologies and Expression Analysis (LTEA) Assay for Keratin 19 (KRT19) using HepaRG (AID 2283512)
Outline: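 HepaRG, 48 h chemical exposure, 8-pt half-log CRC from 100 uM, 0.5% DMSO vehicle, duplicates. Readout: TaqMan qRT-PCR of KRT19 mRNA, housekeeping-normalized (ACTB/GAPDH/POLR2A). Bidirectional fit vs DMSO baseline.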

[4] = read-out: JUN Transcription Factor, JUN (gene 3725); assay: LTEA_HepaRG_JUN: Life Technologies and Expression Analysis (LTEA) Assay for JUN Transcription Factor using HepaRG (AID 2283513)
Outline: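 mRNA measured by TaqMan qRT-PCR after 48 h chemical exposure of HepaRG cultures; normalization to three housekeeping genes. Duplicate eight-point half-log curves from 100 uM in 0.5% DMSO; gain or loss fitted against DMSO baseline.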

[5] = read-out: Lipase C (LIPC), LIPC (gene 3990); assay: LTEA_HepaRG_LIPC: Life Technologies and Expression Analysis (LTEA) Assay for Lipase C (LIPC) using HepaRG (AID 2283514)
Outline: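 In this multiplexed gene-expression screen, human HepaRG cultures received test chemicals for 48 h across eight concentrations with 100 uM highest, in duplicate. Values reflect LIPC mRNA induction or suppression versus DMSO vehicle, from normalized qRT-PCR.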

[6] = read-out: Lipoprotein lipase (LPL), LPL (gene 4023); assay: LTEA_HepaRG_LPL: Life Technologies and Expression Analysis (LTEA) Assay for Lipoprotein lipase (LPL) using HepaRG (AID 2283515)
Outline: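 Concentration-response testing used half-log steps from 100 uM in 0.5% DMSO on human HepaRG cells, 48 h, duplicate wells. Phenobarbital 1 mM served as induction control; LPL mRNA was normalized to ACTB, GAPDH, POLR2A.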

[7] = read-out: MicroRNA 122 (MIR122), gene 406906; assay: LTEA_HepaRG_MIR122: Life Technologies and Expression Analysis (LTEA) Assay for MicroRNA 122 (MIR122) using HepaRG (AID 2283516); further: the transcript read is the microRNA miR-122
Outline: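 Expression measured by microfluidic qRT-PCR with three housekeeping genes for normalisation, after 48 h treatment of HepaRG cultures. Eight concentrations (top 100 uM, half-log steps, 0.5% DMSO vehicle) in duplicate; gain or loss fitted relative to vehicle.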

[8] = read-out: matrix metalloproteinase-10 (MMP10), MMP10 (gene 4319); assay: LTEA_HepaRG_MMP10: Life Technologies and Expression Analysis (LTEA) Assay for matrix metalloproteinase-10 (MMP10) using HepaRG (AID 2283517)
Outline: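 In differentiated HepaRG cultures kept in 0.5% DMSO, test chemicals act for 48 h over an eight-point range with a top dose of 100 uM. Expression is then quantified by TaqMan RT-PCR against ACTB, GAPDH and POLR2A.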

MYC, MYC (gene 4609) = assay: LTEA_HepaRG_MYC: Life Technologies and Expression Analysis (LTEA) Assay for MYC using HepaRG (AID 2283518)
Outline: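 qRT-PCR read-out of MYC transcript (Fluidigm TaqMan, housekeeping-normalized) after 48 h chemical exposure of HepaRG cells; eight concentrations, top 100 uM, half-log steps. Bidirectional curve fitting against 0.5% DMSO vehicle baseline.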

[9] = read-out: matrix metalloproteinase-3 (MMP3), MMP3 (gene 4314); assay: LTEA_HepaRG_MMP3: Life Technologies and Expression Analysis (LTEA) Assay for matrix metalloproteinase-3 (MMP3) using HepaRG (AID 2283519)
Outline: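 Human liver HepaRG cultures received chemicals (top concentration 100 uM, 0.5% DMSO) for 48 h in duplicate. MMP3 mRNA induction or loss was then assessed via TaqMan qRT-PCR with housekeeping-gene normalisation.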

[10] = read-out: Paternally Expressed 10 (PEG10), PEG10 (gene 23089); assay: LTEA_HepaRG_PEG10: Life Technologies and Expression Analysis (LTEA) Assay for Paternally Expressed 10 (PEG10) using HepaRG (AID 2283520)
Outline: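 PEG10 transcript measured by Fluidigm qRT-PCR, normalized to three housekeeping genes, in HepaRG cells treated 48 h (highest 100 uM, half-log steps, 0.5% DMSO vehicle). Cells plated 48 h before switching to serum-free induction medium.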

[11] = read-out: Protein phosphatase 2A (PPP2R4), PTPA (gene 5524); assay: LTEA_HepaRG_PPP2R4: Life Technologies and Expression Analysis (LTEA) Assay for Protein phosphatase 2A (PPP2R4) using HepaRG (AID 2283522)
Outline: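 Expression was quantified by Fluidigm qRT-PCR normalised to three housekeeping genes after 48 h treatment. Human HepaRG cells received an 8-point series from 100 µM downward by half-logs, in duplicate with 0.5% DMSO vehicle and 1 mM phenobarbital as induction control.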

[12] = read-out: Phosphatase and tensin (PTEN), PTEN (gene 5728); assay: LTEA_HepaRG_PTEN: Life Technologies and Expression Analysis (LTEA) Assay for Phosphatase and tensin (PTEN) using HepaRG (AID 2283523)
Outline: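 Expression of PTEN is quantified in the human liver line HepaRG following two days of dosing (top concentration 100 uM, half-log dilutions, 0.5% DMSO). Values derive from bidirectional curve fitting relative to DMSO controls.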

[13] = read-out: solute carrier (SLC22A1), SLC22A1 (gene 6580); assay: LTEA_HepaRG_SLC22A1: Life Technologies and Expression Analysis (LTEA) Assay for solute carrier (SLC22A1) using HepaRG (AID 2283524)
Outline: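 Transcript induction or suppression of SLC22A1 in human HepaRG cultures is scored after 48 h chemical treatment, with DMSO (0.5%) as baseline for bidirectional fitting. Concentrations span eight half-log points topping at 100 uM.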

[14] = read-out: Pyruvate Dehydrogenase Kinase 4 (PDK4), PDK4 (gene 5166); assay: LTEA_HepaRG_PDK4: Life Technologies and Expression Analysis (LTEA) Assay for Pyruvate Dehydrogenase Kinase 4 (PDK4) using HepaRG (AID 2283525)
Outline: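 Eight-point, half-log concentration series (max 100 uM, 0.5% DMSO) applied to differentiated HepaRG cells for 48 h in duplicate. Endpoint: PDK4 mRNA induction or repression by qRT-PCR against DMSO baseline.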

[15] = read-out: NAD(P)H dehydrogenase [quinone] 1 (NQO1), NQO1 (gene 1728); assay: LTEA_HepaRG_NQO1: Life Technologies and Expression Analysis (LTEA) Assay for NAD(P)H dehydrogenase [quinone] 1 (NQO1) using HepaRG (AID 2283526)
Outline: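 NQO1 transcript induction or loss measured by TaqMan qRT-PCR, referenced to three housekeeping genes and fitted bidirectionally against 0.5% DMSO. HepaRG cultures exposed 48 h, duplicate, eight-point half-log series, top 100 uM.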

[16] = read-out: Nuclear factor erythroid 2-related factor 2 (Homo sapiens) (UniProt Q16236); assay: LTEA_HepaRG_NFE2L2: Life Technologies and Expression Analysis (LTEA) Assay for Nuclear factor erythroid 2-related factor 2 (NFE2L2) Transcription Factor using HepaRG (AID 2283527);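 further: TaqMan qRT-PCR transcript level normalised to ACTB GAPDH and POLR2A housekeeping genes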
Outline: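 Human liver HepaRG line treated in duplicate for 48 h with an eight-point series topping at 100 uM. Gene expression of NFE2L2 by qRT-PCR, bidirectionally fitted against the vehicle control.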

[17] = read-out: succinate dehydrogenase complex iron sulfur subunit B (SDHB), SDHB (gene 6390); assay: LTEA_HepaRG_SDHB: Life Technologies and Expression Analysis (LTEA) Assay for succinate dehydrogenase complex iron sulfur subunit B (SDHB) using HepaRG (AID 2283528)
Outline: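 Readout is SDHB transcript level by qRT-PCR, normalised to three housekeeping genes and fitted bidirectionally against 0.5% DMSO vehicle. Human HepaRG cells were treated for 48 h at up to 100 uM.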

[18] = read-out: Signal transducer and activator of transcription 3 (Homo sapiens) (UniProt P40763); assay: LTEA_HepaRG_STAT3: Life Technologies and Expression Analysis (LTEA) Assay for Signal transducer and activator of transcription (STAT3) using HepaRG (AID 2283529)
Outline: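 In this transcriptional endpoint, HepaRG cultures receive test chemicals at up to 100 uM for 48 h, tested in duplicate. STAT3 mRNA is normalized to ACTB, GAPDH and POLR2A.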

[19] = read-out: solute carrier (SLCO1B1), SLCO1B1 (gene 10599); assay: LTEA_HepaRG_SLCO1B1: Life Technologies and Expression Analysis (LTEA) Assay for solute carrier (SLCO1B1) using HepaRG (AID 2283530)
Outline: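 SLCO1B1 transcript read by qRT-PCR (Fluidigm arrays), normalized to three housekeeping genes, after 48 h chemical exposure of HepaRG cells; bidirectional concentration-response fitting versus 0.5% DMSO baseline. Eight-point half-log series, maximum 100 uM.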

Measured: outcome

Nuclear factor erythroid 2-related factor 2 (Homo sapiens), sequence (Q16236 whole entry, looked up): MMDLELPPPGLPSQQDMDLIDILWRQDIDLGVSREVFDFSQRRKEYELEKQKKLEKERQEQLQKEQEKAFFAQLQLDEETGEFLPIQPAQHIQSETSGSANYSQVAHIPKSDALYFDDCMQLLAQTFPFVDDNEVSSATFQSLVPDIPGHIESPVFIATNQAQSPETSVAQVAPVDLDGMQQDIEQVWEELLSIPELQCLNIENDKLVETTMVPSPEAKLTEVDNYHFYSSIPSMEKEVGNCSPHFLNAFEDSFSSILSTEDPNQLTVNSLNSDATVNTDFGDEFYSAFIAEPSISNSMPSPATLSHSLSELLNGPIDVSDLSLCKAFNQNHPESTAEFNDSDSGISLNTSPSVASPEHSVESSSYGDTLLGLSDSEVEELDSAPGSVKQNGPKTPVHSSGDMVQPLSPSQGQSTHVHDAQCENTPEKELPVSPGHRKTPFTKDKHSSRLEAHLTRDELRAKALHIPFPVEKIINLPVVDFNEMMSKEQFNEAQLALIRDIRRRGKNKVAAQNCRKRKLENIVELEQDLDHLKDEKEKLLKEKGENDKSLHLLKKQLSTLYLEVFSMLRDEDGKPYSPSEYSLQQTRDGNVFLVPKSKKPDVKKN
Signal transducer and activator of transcription 3 (Homo sapiens), sequence (P40763 whole entry, looked up): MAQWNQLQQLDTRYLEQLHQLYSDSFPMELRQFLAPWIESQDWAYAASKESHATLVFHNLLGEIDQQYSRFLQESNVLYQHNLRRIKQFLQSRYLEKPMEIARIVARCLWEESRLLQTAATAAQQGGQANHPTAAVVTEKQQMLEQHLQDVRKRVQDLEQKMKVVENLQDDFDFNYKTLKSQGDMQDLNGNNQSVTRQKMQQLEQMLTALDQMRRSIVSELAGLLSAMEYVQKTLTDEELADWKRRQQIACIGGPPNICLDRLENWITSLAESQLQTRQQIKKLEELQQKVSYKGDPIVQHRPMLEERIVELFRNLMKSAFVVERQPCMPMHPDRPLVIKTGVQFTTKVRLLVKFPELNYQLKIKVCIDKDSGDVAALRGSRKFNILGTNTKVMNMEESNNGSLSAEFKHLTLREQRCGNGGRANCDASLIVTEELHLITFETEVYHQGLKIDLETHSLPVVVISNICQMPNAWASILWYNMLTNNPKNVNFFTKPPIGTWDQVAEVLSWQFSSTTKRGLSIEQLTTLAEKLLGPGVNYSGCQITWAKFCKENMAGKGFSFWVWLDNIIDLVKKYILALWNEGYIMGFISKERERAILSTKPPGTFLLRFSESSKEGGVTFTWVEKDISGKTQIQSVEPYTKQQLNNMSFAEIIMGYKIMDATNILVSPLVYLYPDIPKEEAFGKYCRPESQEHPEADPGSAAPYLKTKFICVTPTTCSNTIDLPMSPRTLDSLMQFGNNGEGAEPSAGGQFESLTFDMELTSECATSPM

CS(=O)(=O)OCCCCOS(C)(=O)=O
inactive: all assays above
